Laboratory results reported in the supplement of paper PMC6555819.

Key:
Test in all cases: PBM binding z-score (relative to random genomic background probes); higher = stronger binding; sequences stand for … in GC…GCGATTGACAGCGTAGAATGAAGG
[1] = test system: FXR:RXRa (NR concentration 270 nM, RXRa partner concentration 90 nM)
Procedure, shortened: (§1)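 Random background probes are the reference for binding z-scores. These scores derive from regression-normalized fluorescence on custom Agilent 4×180K protein-binding microarrays incubated 1 h with ligand-free nuclear receptor dimers. Binding was detected with antibodies against each partner (one per run).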

[2] = test system: LXRa:RXRa (NR concentration 270 nM, RXRa partner concentration 90 nM)
Procedure, shortened: as §1

[3] = test system: LXRa homodimer (NR concentration 270 nM)
Procedure, shortened: as §1

[4] = test system: LXRb:RXRa (NR concentration 270 nM, RXRa partner concentration 90 nM)
Procedure, shortened: as §1

[5] = test system: LXRb homodimer (NR concentration 270 nM)
Procedure, shortened: as §1

[6] = test system: PPARa:RXRa (NR concentration 270 nM, RXRa partner concentration 90 nM)
Procedure, shortened: as §1

[7] = test system: PPARg:RXRa (NR concentration 180 nM, RXRa partner concentration 90 nM)
Procedure, shortened: as §1

[8] = test system: PPARg:RXRa 270nM:90nM, anti-RXR (NR concentration 270 nM, RXRa partner concentration 90 nM)
Procedure, shortened: as §1

[9] = test system: PPARg:RXRa 30nM:10nM, anti-RXR (NR concentration 30 nM, RXRa partner concentration 10 nM)
Procedure, shortened: as §1

[10] = test system: PPARg:RXRa 90nM:30nM, anti-RXR (NR concentration 90 nM, RXRa partner concentration 30 nM)
Procedure, shortened: as §1

[11] = test system: PPARg:RXRa DBDmut IVT, anti-RXR (DBD mutation: RXRa K156A/R161A, NR concentration 270 nM, RXRa partner concentration 90 nM)
Procedure, shortened: as §1

[12] = test system: PPARg:RXRa IVT, anti-PPARg (NR concentration 270 nM, RXRa partner concentration 90 nM)
Procedure, shortened: as §1

[13] = test system: PPARg DBDmut:RXRa IVT, anti-PPARg (DBD mutation: PPARg1 K132A/R137A, NR concentration 270 nM, RXRa partner concentration 90 nM)
Procedure, shortened: as §1

[14] = test system: PPARg DBDmut IVT, anti-PPARg (DBD mutation: PPARg1 K132A/R137A, NR concentration 270 nM)
Procedure, shortened: as §1

[15] = test system: PPARg homodimer (NR concentration 180 nM)
Procedure, shortened: as §1

[16] = test system: PXR:RXRa (NR concentration 270 nM, RXRa partner concentration 90 nM)
Procedure, shortened: as §1

[17] = test system: PXR homodimer (NR concentration 270 nM)
Procedure, shortened: as §1

[18] = test system: RARa:RXR (NR concentration 270 nM, RXRa partner concentration 90 nM)
Procedure, shortened: as §1

[19] = test system: RARa homodimer (NR concentration 270 nM)
Procedure, shortened: as §1

[20] = test system: RARb:RXRa (NR concentration 270 nM, RXRa partner concentration 90 nM)
Procedure, shortened: as §1

CGTCCAAGGTCAATGCTAGTTCAGTGAAAGCATT
PBM binding z-score [1]: 7.07 | PBM binding z-score [2]: 4.94 | PBM binding z-score [3]: 1.4 | PBM binding z-score [4]: 3.86 | PBM binding z-score [5]: 0.707 | PBM binding z-score [6]: 4.84 | PBM binding z-score [7]: 3.72 | PBM binding z-score [8]: 4.27 | PBM binding z-score [9]: 1.01 | PBM binding z-score [10]: 2.95 | PBM binding z-score [11]: 2.97 | PBM binding z-score [12]: 3.31 | PBM binding z-score [13]: 1.63 | PBM binding z-score [14]: 0.145 | PBM binding z-score [15]: 3.77 | PBM binding z-score [16]: 5.51 | PBM binding z-score [17]: 2.79 | PBM binding z-score [18]: 4.79 | PBM binding z-score [19]: 0.972 | PBM binding z-score [20]: 5.1

TCAGACAGGTGAAGGTAACTGAGGTACGCAGTCG
PBM binding z-score [1]: 1.04 | PBM binding z-score [2]: 1.01 | PBM binding z-score [3]: -0.19 | PBM binding z-score [4]: 0.598 | PBM binding z-score [5]: -0.756 | PBM binding z-score [6]: 1.2 | PBM binding z-score [7]: 0.727 | PBM binding z-score [8]: 1.98 | PBM binding z-score [9]: 3.74 | PBM binding z-score [10]: 2.96 | PBM binding z-score [11]: 2.45 | PBM binding z-score [12]: 1.54 | PBM binding z-score [13]: 0.121 | PBM binding z-score [14]: -0.373 | PBM binding z-score [15]: 0.384 | PBM binding z-score [16]: 0.388 | PBM binding z-score [17]: -0.0672 | PBM binding z-score [18]: 0.874 | PBM binding z-score [19]: 0.545 | PBM binding z-score [20]: 1.04

CCTATTAGTTGACCATAAGGGCAACCGAAGCTCG
PBM binding z-score [1]: 1.08 | PBM binding z-score [2]: 0.988 | PBM binding z-score [3]: 0.64 | PBM binding z-score [4]: 0.736 | PBM binding z-score [5]: 0.554 | PBM binding z-score [6]: 0.977 | PBM binding z-score [7]: 0.556 | PBM binding z-score [8]: 0.931 | PBM binding z-score [9]: -0.00379 | PBM binding z-score [10]: 1.03 | PBM binding z-score [11]: 0.774 | PBM binding z-score [12]: 0.558 | PBM binding z-score [13]: 0.33 | PBM binding z-score [14]: 0.387 | PBM binding z-score [15]: 1.7 | PBM binding z-score [16]: 1 | PBM binding z-score [17]: 0.754 | PBM binding z-score [18]: 1.37 | PBM binding z-score [19]: 1.39 | PBM binding z-score [20]: 1.7

ACTGACAGGTGATGAAGGTAACTCAGGCTATCAT
PBM binding z-score [1]: -0.15 | PBM binding z-score [2]: -0.398 | PBM binding z-score [3]: -0.445 | PBM binding z-score [4]: -0.455 | PBM binding z-score [5]: -0.408 | PBM binding z-score [6]: -0.0489 | PBM binding z-score [7]: 0.472 | PBM binding z-score [8]: 0.0848 | PBM binding z-score [9]: 0.0417 | PBM binding z-score [10]: 0.219 | PBM binding z-score [11]: 0.252 | PBM binding z-score [12]: 0.675 | PBM binding z-score [13]: 0.404 | PBM binding z-score [14]: -0.0306 | PBM binding z-score [15]: -0.378 | PBM binding z-score [16]: -0.393 | PBM binding z-score [17]: -0.233 | PBM binding z-score [18]: -0.039 | PBM binding z-score [19]: 0.284 | PBM binding z-score [20]: 0.224

ATATGTAGGTTAAGGGTGATTCAGGTTGGTTCGC
PBM binding z-score [1]: 0.984 | PBM binding z-score [2]: 1.63 | PBM binding z-score [3]: 0.808 | PBM binding z-score [4]: 1.73 | PBM binding z-score [5]: 0.807 | PBM binding z-score [6]: 4.98 | PBM binding z-score [7]: 9.36 | PBM binding z-score [8]: 8.2 | PBM binding z-score [9]: 8.53 | PBM binding z-score [10]: 9.45 | PBM binding z-score [11]: 7.67 | PBM binding z-score [12]: 6.98 | PBM binding z-score [13]: 1.59 | PBM binding z-score [14]: 1.38 | PBM binding z-score [15]: 3.75 | PBM binding z-score [16]: 1.63 | PBM binding z-score [17]: 1.19 | PBM binding z-score [18]: 1.72 | PBM binding z-score [19]: 1.64 | PBM binding z-score [20]: 1.54

GGAACGAGGGCAAGTTGACAGCAGAGTTTGATGG
PBM binding z-score [1]: 0.854 | PBM binding z-score [2]: 0.43 | PBM binding z-score [3]: -0.472 | PBM binding z-score [4]: 0.324 | PBM binding z-score [5]: -0.45 | PBM binding z-score [6]: 1.69 | PBM binding z-score [7]: 1.15 | PBM binding z-score [8]: 1.35 | PBM binding z-score [9]: 0.346 | PBM binding z-score [10]: 0.686 | PBM binding z-score [11]: 4.05 | PBM binding z-score [12]: 3 | PBM binding z-score [13]: -0.195 | PBM binding z-score [14]: -0.654 | PBM binding z-score [15]: 0.481 | PBM binding z-score [16]: 0.693 | PBM binding z-score [17]: 0.641 | PBM binding z-score [18]: 0.4 | PBM binding z-score [19]: -0.316 | PBM binding z-score [20]: 2.51
